Screening results from PubChem.
PrPC TRFRET – reduces human prion protein on the cell surface; P04156; cell surface PrPC, TR-FRET read-out; inhibition, % at 13.8 µM; 0.43% of 370,000 active; in the data active = inhibition above about 24%; also: 0% = median of the test wells and 100% = reference compound wells
PriA SSB inh – K. pneumoniae PriA-SSBct interaction inhibition; 0.6% of 430,000 active; inhibition, % at 33 µM; AlphaScreen SSBct-PriA binding, biotinylated peptide; in the data active = inhibition mostly above about 37%, no sharp cut-off; inactive = mostly below about 20%;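 also: plate controls were negative control peptide for no effect and reference peptide for full effect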
RecA splice inh – blocks M. tuberculosis RecA intein splicing; inhibition, % (no concentration beside the values); 0.75% of 290,000 active; P9WHJ3; cell-free RecA intein splicing, fluorescence; AID 2221; in the data active = inhibition above about 30%;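 also: 0% = vehicle wells and 100% = reference inhibitor control wells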
Target sequence (P9WHJ3 whole entry, looked up, canonical isoform): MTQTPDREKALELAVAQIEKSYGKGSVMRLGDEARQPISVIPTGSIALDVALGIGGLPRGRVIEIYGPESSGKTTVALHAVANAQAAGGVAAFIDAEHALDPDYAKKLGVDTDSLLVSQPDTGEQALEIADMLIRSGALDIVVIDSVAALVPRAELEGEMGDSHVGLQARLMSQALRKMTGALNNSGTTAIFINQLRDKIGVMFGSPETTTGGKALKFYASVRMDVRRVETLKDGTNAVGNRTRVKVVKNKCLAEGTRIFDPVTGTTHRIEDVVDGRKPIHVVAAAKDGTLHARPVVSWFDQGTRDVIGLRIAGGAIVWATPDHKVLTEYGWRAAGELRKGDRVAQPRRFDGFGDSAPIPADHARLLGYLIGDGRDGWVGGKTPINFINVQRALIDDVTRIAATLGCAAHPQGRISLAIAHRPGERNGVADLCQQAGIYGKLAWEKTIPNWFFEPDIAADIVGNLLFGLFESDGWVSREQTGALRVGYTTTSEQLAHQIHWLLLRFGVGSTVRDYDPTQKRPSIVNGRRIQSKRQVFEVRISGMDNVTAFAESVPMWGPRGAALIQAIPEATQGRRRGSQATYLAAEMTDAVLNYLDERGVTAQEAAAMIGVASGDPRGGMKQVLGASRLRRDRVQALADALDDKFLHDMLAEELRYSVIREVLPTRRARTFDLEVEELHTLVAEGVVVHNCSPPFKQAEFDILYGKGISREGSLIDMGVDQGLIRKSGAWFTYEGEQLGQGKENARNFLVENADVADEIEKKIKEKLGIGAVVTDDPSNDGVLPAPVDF
PrP 5UTR inh – inhibition of PrP 5' UTR reporter expression | cell-based PrP 5' UTR mRNA reporter, plate reader | inhibition, % (test concentration not listed) | 0.35% of 340,000 active | AID 488862; in the data active = inhibition above about 52%; also: 0 = median of the neutral control wells
BJeLR lethal – kills HRASV12-expressing BJeLR cells; 0.17% of 300,000 active; inhibition, % (concentration not given with the values); AID 1554; BJeLR (HRASV12) viability, CellTiter-Glo ATP luminescence, 48 h; in the data active = inhibition above about 50%
PfHsp40 rescue – restores yeast growth despite PfHsp40 toxicity. S. cerevisiae expressing PfHsp40, growth rescue, ATP luminescence. growth rescue, % at 12.5 µM. 0.68% of 340,000 active; in the data active = growth rescue above about 28%, passing the limit was not always enough;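 also: yeast W303a lacking pdr1 and pdr3 grown in galactose medium; growth measured after three days at 30 °C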
Starred values were filed as active, the others as inactive. Most compounds without a hit are left out; they make up all but 1.9% or so of the library.

O=[N+]([O-])c1nn(-c2cccc(Cl)c2)n(O)c1=NC1CCCCCC1 was read as PriA SSB inh 66*.
For COC(=O)c1ccc(NC(=O)CN2CC(=O)Oc3ccccc32)cc1 the results were PriA SSB inh 45*.
`Cc1ccc(-n2nc(C)c3c2OC(N)=C(C#N)C3c2ccc(F)cc2)cc1` (stereo not drawn) gave PrPC TRFRET -4, PriA SSB inh 22, RecA splice inh 60*, PrP 5UTR inh -140, BJeLR lethal -7 and PfHsp40 rescue 1.
`O=C(O)c1cc[c]([Hg][Cl])cc1` gave PriA SSB inh -1, PrP 5UTR inh -13 and PfHsp40 rescue 575*.
`COc1ccc(C(=O)NN=C(Cc2ncc[nH]2)c2ccccc2)cc1` gave PriA SSB inh -22.
For CCOC(=O)c1ccc(NC(=O)C2CCCN(S(C)(=O)=O)C2)cc1 (stereo not drawn) the results were PriA SSB inh -22.
`CCCn1nc(C(=O)N2CCN(S(=O)(=O)c3ccc(C)c(C)c3)CC2)c2ccccc2c1=O` gave PrPC TRFRET -7, PriA SSB inh 6, PrP 5UTR inh -3 and PfHsp40 rescue 69*.
NC1=NC(=O)C(CC(=O)Nc2ccc(OC(F)(F)C(F)Cl)cc2)S1 (stereo not drawn) was read as PriA SSB inh 8.
O=[N+]([O-])c1ccc(C2CCCC/C2=N/OCc2ccccc2F)c([N+](=O)[O-])c1 (stereo not drawn) was read as PrPC TRFRET -2, RecA splice inh 2, PrP 5UTR inh -20, BJeLR lethal 2 and PfHsp40 rescue 0.
For CC(C)(C)c1ccc(C(=O)NC(=S)NNC(=O)c2cccs2)cc1 the results were PrPC TRFRET -3, PriA SSB inh 22, RecA splice inh 15, PrP 5UTR inh 6, BJeLR lethal 15 and PfHsp40 rescue 465*.
Screening O=C(Nc1ccccc1Cl)ON=C1c2ccccc2-c2ccccc21 returned PriA SSB inh -8, RecA splice inh 4, PrP 5UTR inh -30, BJeLR lethal -9 and PfHsp40 rescue 88*.
`O=C1c2cccc3c(Cl)ccc(c23)C(=O)N1CCc1ccccc1` gave PriA SSB inh 0.
`O=C(Cn1ncccc1=O)N1CCN(c2cc(C(F)(F)F)ncn2)CC1` gave PriA SSB inh -9.
Cc1ccccc1OCCNc1cc(N2CCN(CCO)CC2)ccc1[N+](=O)[O-] was read as PrPC TRFRET -30, PriA SSB inh 42*, RecA splice inh 3, PrP 5UTR inh -41, BJeLR lethal 9 and PfHsp40 rescue -2.
Screening Cc1ccc(C(=O)N(Cc2nnc(-c3ccccc3Cl)o2)C2CC2)o1 returned PrPC TRFRET 4.
Cn1nnnc1N=N/C(=N/Nc1ccccc1)c1ccccc1 was read as PrPC TRFRET 15, RecA splice inh 2, PrP 5UTR inh 13, BJeLR lethal 66* and PfHsp40 rescue 234*.
`O=C(O)c1ccc([N+](=O)[O-])c2c1C(=O)c1ccccc1C2=O` gave PrPC TRFRET -72, PriA SSB inh -3, RecA splice inh 47*, PrP 5UTR inh -11, BJeLR lethal -3 and PfHsp40 rescue 0.
`O=C1C=CC(=O)C2C1C1(Cl)C(Cl)=C(Cl)C2(Cl)C1(Cl)Cl` (stereo not drawn) gave PrPC TRFRET -4, PriA SSB inh 5, PrP 5UTR inh -5 and PfHsp40 rescue 54*.
`CNC(=O)c1c(NC(=O)C2CC2)sc2c1CCCC2` gave PriA SSB inh -1.
COc1cc(/C=C/c2nc(N)nc(-c3ccccc3O)n2)cc(OC)c1OC was read as PrPC TRFRET 3, PriA SSB inh -4, RecA splice inh 0, PrP 5UTR inh -4, BJeLR lethal 15 and PfHsp40 rescue -2.
For CN(C)CCCN(C(=O)COc1ccccc1)c1nc2c(F)cccc2s1 the results were PrPC TRFRET -5, PriA SSB inh 6, RecA splice inh 0, BJeLR lethal 22 and PfHsp40 rescue -1.
`Cc1cc2c(cn1)C(CCC#N)(CCC#N)c1ccccc1-2` gave PrPC TRFRET -1, PriA SSB inh 2, PrP 5UTR inh -36, BJeLR lethal -4 and PfHsp40 rescue 54*.
Screening CCOC(=O)c1c(C)[nH]c(N=Nc2cccc(OC)c2)c1C returned PrPC TRFRET -2, PriA SSB inh 29, RecA splice inh 8, PrP 5UTR inh -148, BJeLR lethal -3 and PfHsp40 rescue 77*.
Screening O=C(c1cccs1)N1N=C(c2ccccc2)CC1c1ccc2nccnc2c1 (stereo not drawn) returned PriA SSB inh 37*.
Cc1ccc2sc(N(CCCN(C)C)C(=O)c3ccc(S(=O)(=O)N4CCc5ccccc5C4)cc3)nc2c1C was read as PrPC TRFRET -9, PriA SSB inh 10, RecA splice inh -2, PrP 5UTR inh -24, BJeLR lethal 6 and PfHsp40 rescue 79*.
For O=C(COC(=O)c1ccc([N+](=O)[O-])o1)NCc1ccc(F)cc1 the results were PrPC TRFRET -34, PriA SSB inh 0, PrP 5UTR inh -20 and PfHsp40 rescue 223*.
`CSc1nnnn1CCn1nnnc1SC` gave PrPC TRFRET 36*, PriA SSB inh -10, RecA splice inh -1, PrP 5UTR inh -1, BJeLR lethal -8 and PfHsp40 rescue 0.
O=Cc1sc(=O)n(Cc2cccc(C(=O)O)c2)c1Cl was read as PrPC TRFRET 4, PriA SSB inh -10, RecA splice inh 54*, PrP 5UTR inh -25, BJeLR lethal 5 and PfHsp40 rescue 1.
`O=C1c2ccccc2NC(c2ccc(Cl)cc2Cl)N1O` (stereo not drawn) gave PrPC TRFRET 4, PriA SSB inh 2, RecA splice inh 2, PrP 5UTR inh 20, BJeLR lethal 9 and PfHsp40 rescue 292*.
O=C(O)C(c1ccccc1)N1C(=O)c2ccccc2C1=O (stereo not drawn) was read as PrPC TRFRET -3, PriA SSB inh -27, RecA splice inh 4, PrP 5UTR inh 6, BJeLR lethal 1 and PfHsp40 rescue -1.
`O=c1[nH]c(=O)n(C2CC(O)C(CO)O2)cc1I` (stereo not drawn) gave PrPC TRFRET 2, PriA SSB inh -21, PrP 5UTR inh -37 and PfHsp40 rescue -1.
Screening COc1ccccc1N1COc2ccc3c(=O)c(-c4ccccc4)coc3c2C1 returned PriA SSB inh 32*.
Screening O=S(=O)(Nc1ccc(N=Nc2ccccc2)cc1)c1ccccc1 returned PrPC TRFRET -13, PriA SSB inh 5, RecA splice inh 19, PrP 5UTR inh -5, BJeLR lethal 4 and PfHsp40 rescue 102*.
